Screening data from PubChem BioAssay.
SMN2 splice enh = SMN2 splice variant enhancement | Potency, µM (series often up to 46.1 µM), without a hit: at the highest dose activity change, positive = activation, usual class: activators | 2.8% of 210,000 active | AID 1458 | HEK293 SMN2-luciferase splicing reporter, luminescence, 30-36 h; further: % of control where 0% means no effect; nearly all actives have a fitted effect of over 55% in size
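HEK293 cells carry an SMN2 […]–luciferase reporter in which exon 7 inclusion puts luciferase in frame. Cells were plated 10-12 h before compound addition, then incubated 30-36 h at 37C. ONE-Glo luminescence was read; sodium butyrate at 4.5 mM final served as control.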
Rab9 promoter act = activates the Rab9 promoter; AID 485297; Potency, µM (titrated, usually from 9.22 µM), for inactives: top-dose activation, negative = inhibition, actives largely listed as activators; Huh7 Rab9 promoter-luciferase reporter, luminescence, 24 h; 2.8% of 320,000 active; further: % of control where 0% means no effect; nearly all actives have a fitted effect of over 60% in size
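Huh7 cells stably carrying a Rab9 promoter-luciferase reporter, 1500 cells per well in OP-MEM I with 10% FBS, treated with compound 24 hours at 37C. Luciferase activity read by luminescence after 10 minutes with Amplite reagent.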
ELG1 genotox = inducers of genotoxicity in HEK293T ELG1-luciferase cells. 1.3% of 330,000 active. HEK293T ELG1-luciferase reporter, luminescence, 16 h. Potency, µM (highest dose often 46 µM), for inactives: at the top dose activity change, positive = activation, actives largely listed as activators; further: % of control where 0% means no effect; nearly all actives have a fitted effect of over 60% in size
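Screening used a luciferase reporter fused to human ELG1 in HEK293T cells. Luminescence was read on a CCD plate imager after 16 hr exposure and 30 min ONE-Glo incubation.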
FLuc modulator = counter-screen for miR-21 project: firefly luciferase inhibitors or activators. 6.9% of 360,000 active. purified FLuc, Km substrates, luminescence inhibition. P08659. Potency, µM (highest dose often 57.5 µM), without a hit: at the highest dose activity change, negative = inhibition, most hits filed as inhibitors;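 further: plate controls were vehicle for no effect and reference inhibitor for full effect; nearly all actives have a fitted effect of over 55% in size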
Target sequence (P08659 whole entry, looked up): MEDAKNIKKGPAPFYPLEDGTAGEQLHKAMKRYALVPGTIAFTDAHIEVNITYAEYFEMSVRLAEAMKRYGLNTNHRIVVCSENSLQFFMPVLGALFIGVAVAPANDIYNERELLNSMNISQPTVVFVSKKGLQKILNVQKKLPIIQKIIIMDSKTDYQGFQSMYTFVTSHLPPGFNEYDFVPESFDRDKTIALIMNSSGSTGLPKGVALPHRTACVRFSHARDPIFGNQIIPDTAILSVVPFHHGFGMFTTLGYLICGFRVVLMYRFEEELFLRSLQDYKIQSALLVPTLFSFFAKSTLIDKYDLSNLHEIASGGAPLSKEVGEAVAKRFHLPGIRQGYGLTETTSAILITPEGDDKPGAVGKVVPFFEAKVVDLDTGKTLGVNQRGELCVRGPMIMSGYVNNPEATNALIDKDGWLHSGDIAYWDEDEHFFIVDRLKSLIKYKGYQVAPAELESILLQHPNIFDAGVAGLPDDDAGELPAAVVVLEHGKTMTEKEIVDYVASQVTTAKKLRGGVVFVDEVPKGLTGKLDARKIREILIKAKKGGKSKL
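Biochemical qHTS of compounds, final roughly 60 µM downward over six points, against 10 nM purified firefly luciferase using Km concentrations of substrates (10 uM D-luciferin, 10 uM ATP) in Tris acetate pH 7.5 buffer; luminescence output.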
NPC1 promoter act = NPC1 promoter activation | Potency, µM (top dose mostly 9.22 µM), for inactives: at the top dose activation, actives largely listed as activators | 2.4% of 320,000 active | Huh7 NPC1 promoter luciferase reporter, 24 h; further: % of control where 0% means no effect; nearly all actives have a fitted effect of over 60% in size
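Luminescence from an NPC1 promoter-driven luciferase reporter in stably transfected Huh7 cells was measured after 24 h compound treatment at 37 °C, followed by 10 min ambient incubation with luciferase detection reagent.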
An asterisk follows results filed as active; ? = inconclusive; . = not tested or not shown; ! = not active in a repeat. Compounds with a hit are over-represented: about 7.4% of the library has one in this group of screens. The call rests on the fitted dose curve; in most records, active means well fitted curve in the direction sought with a large enough effect; inconclusive means small, poorly fitted or top-dose-only effect, or another doubt; inactive means no such curve, though single readings can be large; an effect the other way counts as inactive or inconclusive. Potency means the concentration at half of the fitted maximal effect.

SMILES | SMN2 splice enh | Rab9 promoter act | ELG1 genotox | FLuc modulator | NPC1 promoter act
CCCn1c(CCC(=O)Nc2cc(OC)cc(OC)c2)nc2cccnc21 | -11.6% | . | . | 4.8% | .
C/C(CC(=O)Nc1ccc(N(C)C)cc1)=N\NC(=O)c1ccccc1O | . | 9.9% | -1.4% | 12µM* | 5.3%
CCc1ccc(NC(=O)CCC(=O)c2ccccc2)cc1 | . | -6.5% | 3.1% | 13.5µM* | -0.1%
COc1ccc(Cl)cc1C(=O)NCc1nnnn1-c1ccccc1 | . | . | . | -2.2% | .
CN(C)CCNc1ncnc2c1cnn2-c1cccc(Cl)c1 | . | . | . | 23.9µM* | .
Cc1ccc(-n2nc(C)c(/C=N/NC(=O)c3cccnc3)c2Cl)cc1 | 13.5% | -0.6% | -1.8% | ? | -3.0%
COc1ccccc1CN1CC(C(=O)N(C)CCc2nc3ccc(F)cc3[nH]2)CCC1=O (stereo not given) | . | -3.6% | 0.9% | -1.3% | -2.5%
CCOc1ccc(S(=O)(=O)N2CCOCC2)cc1NS(=O)(=O)c1ccc(OC)c([N+](=O)[O-])c1 | . | 0.3% | 0.5% | -2.7% | -2.8%
CCOc1ccc2nc(N3CCCC(C(=O)NCCCOC)C3)sc2c1 (stereo not given) | 14.1µM* | . | . | 12µM* | .
CN(c1ccccc1)S(=O)(=O)c1cccc(NC(=O)C2=NNC(=O)CC2)c1 | . | . | -3.8% | . | .
O=C(c1ccccc1)c1ccc2nc(-c3ccc(NC(=O)c4ccccc4Br)cc3)[nH]c2c1 | -29.6% | 8.3% | -3.1% | -14.0% | -0.2%
Cc1cc(C)c2oc(-c3ccc(C)c(NC(=S)NC(=O)/C=C/c4ccco4)c3)nc2c1 | 15.9% | 9.3% | -0.1% | ? | 2.7%
Cc1ccccc1CN1C[C@@H]2C[C@@H](c3cnc(N4CCOCC4)s3)N3CCC[C@@]23C1=O | 15.8µM* | -32.1% | -7.5% | -2.9% | -3.9%
CCc1ccc(Nc2nnc(SCC(=O)NCCN3C(=O)CSC3=O)s2)cc1 | 11.2µM* | ? | ? | 1.9µM* | 28.1%
O=C(Nc1ccccn1)c1sc2cccc(F)c2c1Cl | 2.51µM* | ? | ? | 0.379µM* | ?
NC(=O)c1cc(S(=O)(=O)Nc2ccccc2)cs1 | . | -1.3% | -2.9% | 0.9% | 8.3%
CN(Cc1nccs1)C(=O)c1ccc2nc(Cc3ccccc3F)oc2c1 | . | 0.0% | -2.3% | 2.9% | 0.7%
CNC(=S)N/N=C/c1ccc(-c2ccc(Cl)c([N+](=O)[O-])c2)o1 | . | -3.3% | -0.1% | -9.5% | -3.3%
COc1ccc(C(c2c(O)ccc3ccccc23)N2CCOCC2)c(OC)c1 (stereo not given) | ? | 3.5% | ? | 12µM* | -3.0%
COc1cccc(/C=N/n2c(=O)[nH]c3ccccc32)c1OC | ? | 29.0% | 15.1% | 9.53µM* | 19.2%
CC1(C)C=C(c2ccc(C(=O)O)s2)CC(C)(C)N1 | 0.4% | -1.9% | 0.6% | -0.7% | 1.4%
O=C(NCC1COCCO1)c1cc(COc2c(F)cccc2F)on1 (stereo not given) | . | 11.2% | 1.5% | 0.5% | -0.9%
O=C(O)c1ccc(-n2cccc2/C=C2/NC(=O)N(c3ccccc3)C2=O)cc1 | . | 1.3% | -3.0% | -17.7% | -5.6%
O=C(Nc1ccccc1[N+](=O)[O-])C1COc2ccccc2O1 (stereo not given) | . | 3.55µM* | ? | 9.53µM* | 2.82µM*
O=C(NCCc1ccccc1)c1ccc(Cn2c(SCc3ccccc3)nc3cccnc32)cc1 | . | . | . | 6.01µM* | .
SMILES | SMN2 splice enh | Rab9 promoter act | ELG1 genotox | FLuc modulator | NPC1 promoter act
CCc1ccc(C(=O)NNC(=O)CN2C(=O)NC3(CCCC3)C2=O)cc1 | . | -0.5% | 5.0% | 15.1µM* | -4.3%
CCOC(=O)CNC(=O)CSc1nnc(NC(=O)c2ccc3c(c2)OCO3)s1 | . | 3.16µM* | 3.26µM* | 0.953µM* | 3.55µM*
Cc1ccc(Cl)cc1NC(=O)CN1C(=O)CSc2ccc(S(=O)(=O)N3CCCC3)cc21 | . | . | . | 4.5% | .
COc1ccc(C(=O)CSc2ccc(-c3ccco3)nn2)cc1 | 11.3% | -3.1% | 1.1% | ? | 0.0%
Cc1ccc(C(=O)/C=C/C(=O)O)cc1 | -22.8% | 0.6% | 0.1% | ? | 3.7%
O=C1/C(=C/c2ccccc2)CCCc2ccccc21 | -9.7% | 3.1% | ? | 10.7µM* | -0.2%
CCOc1ccc(CCNC(=O)C2CCN(c3ncnc4c3nc3n4CCCCC3)CC2)cc1 | . | . | . | -8.4% | .
CC(C)NC(=O)c1ccc2c3n(nc2c1)-c1ccccc1CO3 | . | ? | ? | 0.426µM* | 0.282µM*
Cc1ccc(C(=O)NCCC(=O)N2CCCC2)cc1 | . | 3.16µM* | 23.1µM* | 10.7µM* | 3.98µM*
